# Data published in PubChem BioAssay.
# Values joined by “and” are separate entries in the source; they are usually repeats but may differ in a detail not shown here. Equal values may be shown once. A number with no mark means an inactive call. How the calls were made is not given here.
# Test system: Botulinum neurotoxin type F light chain protease (Clostridium botulinum)
# Assay: Clostridium botulinum type F light chain protease inhibitors, microsphere substrate cleavage, validation (AID 588459)
# Conditions: multiplex microsphere protease substrate cleavage assay, flow cytometry; at 10 µM; hits give high values
row,SMILES,inhibition
1,CCC(=O)O[C@]1(C(=O)CCl)[C@@H](C)C[C@H]2[C@@H]3CCC4=CC(=O)C=C[C@]4(C)[C@@]3(F)[C@@H](O)C[C@@]21C,-0.5%
2,CCNC(=O)C12CCC(C)(C(=O)O1)C2(C)C (stereo not given),-1%
3,COc1ccccc1-c1c(C(F)(F)F)oc2cc(OC(=O)c3ccc([N+](=O)[O-])cc3)ccc2c1=O,0.7%
4,C=CCc1cccc2cc(C(=O)Nc3ccc(CC(=O)O)cc3)c(=O)oc12,1.3%
5,CC(=O)C1=C(O)C(=O)N(CC(=O)O)C1c1ccccc1Cl (stereo not given),-1.5%
6,Nc1ccc(C(=O)O)c(O)c1,-4.5% and 1.6%
7,C[N+]12CCCCC1C(COC(=O)c1ccc3c(c1)OCO3)CCC2 (stereo not given),2.1%
8,O=c1n(CCCN2CCN(c3cccc(Cl)c3)CC2)nc2ccccn12,-5.2%
9,CCOc1ccc(C(=O)NC(C)C2COc3ccccc3O2)cc1 (stereo not given),-6.8%
10,COc1cc(CNc2ccc(C)c(C)c2)cc(OC)c1OC,1.8%
11,C(=C/c1nccc2c1[nH]c1ccccc12)/c1ccc2c(c1)OCO2,3.2%
12,COC(=O)c1cc(C(=O)NCCC(C)C)cc([N+](=O)[O-])c1,-5.3%
13,O=C(Nc1ccc(Oc2c(F)c(F)c(F)c(F)c2F)cc1)OC1CCN2Cc3ccccc3N=C12 (stereo not given),-1.9%
14,COc1ccc2c(c1OC)C(=O)NC(C)=C(C(=O)OC(C)(C)C)C2O (stereo not given),4.3%
15,C[C@]12CC[C@@H]3c4ccc(O)cc4[C@@H](O)C[C@H]3[C@@H]1CC[C@@H]2O,3.3%
16,CN1CCc2c(n(CC(O)CN(CCO)CCO)c3ccccc23)C1=O (stereo not given),-0.1%
17,CCN(CC)C(=O)c1sc(NC(=O)c2c(OC)cccc2OC)c(C#N)c1C,6%
18,Cc1ccc2c(c1)c(=O)c1c3n2CCN(C(=O)CCl)C3CC1 (stereo not given),-11.4%
19,Cc1ncoc1C(=O)N1CCCC(C(=O)c2ccc(-c3ccccc3)c(F)c2)C1 (stereo not given),-2.3%
20,COC(=O)c1cc(OC)c(OC)cc1NC(=O)Nc1ccc(OC)cc1OC,-4%

row,SMILES,inhibition
1,CCc1c(C)c2ccc(OCC(=O)OC(C)C)c(C)c2oc1=O,-1.9%
2,O=C1NCC2=C1C(c1ccccc1)Nc1ccccc1N2 (stereo not given),2.4%
3,CC(C)CN1CCN(Cc2cccn2-c2ccccn2)CC1CCO (stereo not given),-0.4%
4,COc1ccc(S(N)(=O)=O)cc1C(N)=O,1.6%
5,COc1ccccc1N1CCN(CC(O)COc2cccc3ccccc23)CC1 (stereo not given),-2%
6,C[C@]12CCC3C(CC=C4C[C@@H](O)CC[C@@]43C)C1CCC2[C@]1(C)CCC(=O)O1 (stereo not given in full),0.6%
7,COc1cc2c(cc1OC)C1(CCCCC1)CN(C)C2,1.7%
8,CC(C)OC(=O)C1C(=O)CC(C)(O)C(C(=O)OC(C)C)C1c1cccc(O)c1 (stereo not given),3.9%
9,C=CCOc1ccc(C(=O)CC)cc1OC,0.6%
10,C[N+](C)(C)CCOP(=O)(O)OP(=O)([O-])OC[C@H]1O[C@@H](n2ccc(N)nc2=O)[C@H](O)[C@@H]1O,6%
11,O=C(NC(=S)Nc1ccc2c(c1)OCCO2)c1ccccc1F,2.3%
12,CC(O)Cn1cnc2c1c(=O)n(C)c(=O)n2C (stereo not given),-1.4%
13,COc1ccc(-c2coc3cc(OC(=O)N4CCOCC4)ccc3c2=O)cc1,4.3%
14,COc1cccc(-n2cc(CNCc3c(C(=O)N(C)C)nc4ccc(Cl)cn34)cn2)c1,1.3%
15,COCCOC(=O)c1c(C)oc2ccc(OCc3cc(C(=O)OC)oc3C)cc12,-0.6%
16,COc1ccc2c(c1)[N+](C)(C)C(C)(C)C=C2C,-0.4%
17,CC(C)=CCC/C(C)=C/CC/C(C)=N/O,-1.6%
18,Cc1ccccc1NC(=O)C1(C)Cc2ccccc2C(=O)O1 (stereo not given),0.3%
19,COc1ccc(/C=C(/C#N)c2cccnc2)cc1OC,-0.3%
20,C=CCOC(=O)C1=C(C)NC(=O)NC1/C=C/c1ccccc1OC (stereo not given),1%

# Molecular target: Botulinum neurotoxin type A (Clostridium botulinum) (UniProt P0DPI0)
# Sequence (P0DPI0 whole entry, looked up): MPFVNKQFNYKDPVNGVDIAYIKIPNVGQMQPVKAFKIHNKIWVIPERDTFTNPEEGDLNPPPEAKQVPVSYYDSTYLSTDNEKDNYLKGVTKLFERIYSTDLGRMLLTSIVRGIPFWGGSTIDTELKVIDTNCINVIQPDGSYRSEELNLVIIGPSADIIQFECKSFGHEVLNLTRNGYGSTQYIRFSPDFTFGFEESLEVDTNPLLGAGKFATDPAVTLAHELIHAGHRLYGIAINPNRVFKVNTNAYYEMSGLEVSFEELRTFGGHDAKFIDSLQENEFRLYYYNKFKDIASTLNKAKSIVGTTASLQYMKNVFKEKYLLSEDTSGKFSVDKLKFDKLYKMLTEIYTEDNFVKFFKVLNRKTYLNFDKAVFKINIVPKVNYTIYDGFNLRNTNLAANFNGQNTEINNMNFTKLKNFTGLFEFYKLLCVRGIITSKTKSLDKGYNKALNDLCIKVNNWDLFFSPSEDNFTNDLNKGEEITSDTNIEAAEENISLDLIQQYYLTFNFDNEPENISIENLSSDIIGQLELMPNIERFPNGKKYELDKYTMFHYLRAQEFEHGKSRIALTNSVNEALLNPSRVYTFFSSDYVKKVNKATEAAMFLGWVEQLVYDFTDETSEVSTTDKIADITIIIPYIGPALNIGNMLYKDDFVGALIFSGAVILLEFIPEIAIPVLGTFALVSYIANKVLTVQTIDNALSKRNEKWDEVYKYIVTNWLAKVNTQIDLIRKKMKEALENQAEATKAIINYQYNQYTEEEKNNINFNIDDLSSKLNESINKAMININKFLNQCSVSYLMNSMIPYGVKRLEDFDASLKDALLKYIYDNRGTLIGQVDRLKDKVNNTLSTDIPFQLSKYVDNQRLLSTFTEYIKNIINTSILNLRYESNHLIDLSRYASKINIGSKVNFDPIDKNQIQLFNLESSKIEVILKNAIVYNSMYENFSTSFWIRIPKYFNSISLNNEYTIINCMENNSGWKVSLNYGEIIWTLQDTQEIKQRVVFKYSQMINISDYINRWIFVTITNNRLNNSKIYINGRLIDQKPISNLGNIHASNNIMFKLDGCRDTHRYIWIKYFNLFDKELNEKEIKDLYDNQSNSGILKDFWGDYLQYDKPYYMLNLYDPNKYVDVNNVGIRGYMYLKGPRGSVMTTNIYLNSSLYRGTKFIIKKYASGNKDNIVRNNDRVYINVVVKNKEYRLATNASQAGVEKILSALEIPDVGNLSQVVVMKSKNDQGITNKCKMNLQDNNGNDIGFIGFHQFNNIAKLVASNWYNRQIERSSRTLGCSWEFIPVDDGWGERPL
# Assay: BoNT/A light chain protease inhibitors, biochemical, multiplex microsphere flow cytometry, validation set (AID 588460)
# Conditions: at 10 µM, hits give high values
row,SMILES,inhibition
1,CCC(=O)O[C@]1(C(=O)CCl)[C@@H](C)C[C@H]2[C@@H]3CCC4=CC(=O)C=C[C@]4(C)[C@@]3(F)[C@@H](O)C[C@@]21C,-1.2%
2,CCNC(=O)C12CCC(C)(C(=O)O1)C2(C)C (stereo not given),-1%
3,COc1ccccc1-c1c(C(F)(F)F)oc2cc(OC(=O)c3ccc([N+](=O)[O-])cc3)ccc2c1=O,-0.5%
4,C=CCc1cccc2cc(C(=O)Nc3ccc(CC(=O)O)cc3)c(=O)oc12,-0.1%
5,CC(=O)C1=C(O)C(=O)N(CC(=O)O)C1c1ccccc1Cl (stereo not given),-0.5%
6,Nc1ccc(C(=O)O)c(O)c1,-0.4% and -0.2%
7,C[N+]12CCCCC1C(COC(=O)c1ccc3c(c1)OCO3)CCC2 (stereo not given),0.2%
8,O=c1n(CCCN2CCN(c3cccc(Cl)c3)CC2)nc2ccccn12,-0.2%
9,CCOc1ccc(C(=O)NC(C)C2COc3ccccc3O2)cc1 (stereo not given),-0.6%
10,COc1cc(CNc2ccc(C)c(C)c2)cc(OC)c1OC,0.5%
11,C(=C/c1nccc2c1[nH]c1ccccc12)/c1ccc2c(c1)OCO2,6.7%
12,COC(=O)c1cc(C(=O)NCCC(C)C)cc([N+](=O)[O-])c1,-2.3%
13,O=C(Nc1ccc(Oc2c(F)c(F)c(F)c(F)c2F)cc1)OC1CCN2Cc3ccccc3N=C12 (stereo not given),-1.4%
14,COc1ccc2c(c1OC)C(=O)NC(C)=C(C(=O)OC(C)(C)C)C2O (stereo not given),-0.4%
15,C[C@]12CC[C@@H]3c4ccc(O)cc4[C@@H](O)C[C@H]3[C@@H]1CC[C@@H]2O,-0.4%
16,CN1CCc2c(n(CC(O)CN(CCO)CCO)c3ccccc23)C1=O (stereo not given),0.2%
17,CCN(CC)C(=O)c1sc(NC(=O)c2c(OC)cccc2OC)c(C#N)c1C,2.1%
18,Cc1ccc2c(c1)c(=O)c1c3n2CCN(C(=O)CCl)C3CC1 (stereo not given),-1.3%
19,Cc1ncoc1C(=O)N1CCCC(C(=O)c2ccc(-c3ccccc3)c(F)c2)C1 (stereo not given),-0.1%
20,COC(=O)c1cc(OC)c(OC)cc1NC(=O)Nc1ccc(OC)cc1OC,-0.8%

row,SMILES,inhibition
1,CCc1c(C)c2ccc(OCC(=O)OC(C)C)c(C)c2oc1=O,-0.4%
2,O=C1NCC2=C1C(c1ccccc1)Nc1ccccc1N2 (stereo not given),0.1%
3,CC(C)CN1CCN(Cc2cccn2-c2ccccn2)CC1CCO (stereo not given),-0.5%
4,COc1ccc(S(N)(=O)=O)cc1C(N)=O,0.4%
5,COc1ccccc1N1CCN(CC(O)COc2cccc3ccccc23)CC1 (stereo not given),-2.3%
6,C[C@]12CCC3C(CC=C4C[C@@H](O)CC[C@@]43C)C1CCC2[C@]1(C)CCC(=O)O1 (stereo not given in full),-0.3%
7,COc1cc2c(cc1OC)C1(CCCCC1)CN(C)C2,-1.2%
8,CC(C)OC(=O)C1C(=O)CC(C)(O)C(C(=O)OC(C)C)C1c1cccc(O)c1 (stereo not given),-0.2%
9,C=CCOc1ccc(C(=O)CC)cc1OC,-0.5%
10,C[N+](C)(C)CCOP(=O)(O)OP(=O)([O-])OC[C@H]1O[C@@H](n2ccc(N)nc2=O)[C@H](O)[C@@H]1O,0.6%
11,O=C(NC(=S)Nc1ccc2c(c1)OCCO2)c1ccccc1F,0.4%
12,CC(O)Cn1cnc2c1c(=O)n(C)c(=O)n2C (stereo not given),-0.5%
13,COc1ccc(-c2coc3cc(OC(=O)N4CCOCC4)ccc3c2=O)cc1,-1.4%
14,COc1cccc(-n2cc(CNCc3c(C(=O)N(C)C)nc4ccc(Cl)cn34)cn2)c1,-0.7%
15,COCCOC(=O)c1c(C)oc2ccc(OCc3cc(C(=O)OC)oc3C)cc12,-0.8%
16,COc1ccc2c(c1)[N+](C)(C)C(C)(C)C=C2C,0.1%
17,CC(C)=CCC/C(C)=C/CC/C(C)=N/O,-0.4%
18,Cc1ccccc1NC(=O)C1(C)Cc2ccccc2C(=O)O1 (stereo not given),0.5%
19,COc1ccc(/C=C(/C#N)c2cccnc2)cc1OC,1%
20,C=CCOC(=O)C1=C(C)NC(=O)NC1/C=C/c1ccccc1OC (stereo not given),0.4%
